The values below come from publication PMC7862700, “An all-to-all approach to the identification of sequence-specific readers for epigenetic DNA modifications on cytosine”.

Holding throughout (assay): DAPPL (digital affinity profiling via proximity ligation, sequencing); 10 mM Tris-HCl pH 7.5, 50 mM NaCl, 1 mM DTT, 4% glycerol, room temperature, 30 min; GST-TFs on glutathione beads, 16-mer random dsDNA library, 0.1% formaldehyde crosslink after washing; high values mean tight binding
For one assay, the target named is T1, FEV (Homo sapiens, UniProt Q99581 1-238).
T1 sequence: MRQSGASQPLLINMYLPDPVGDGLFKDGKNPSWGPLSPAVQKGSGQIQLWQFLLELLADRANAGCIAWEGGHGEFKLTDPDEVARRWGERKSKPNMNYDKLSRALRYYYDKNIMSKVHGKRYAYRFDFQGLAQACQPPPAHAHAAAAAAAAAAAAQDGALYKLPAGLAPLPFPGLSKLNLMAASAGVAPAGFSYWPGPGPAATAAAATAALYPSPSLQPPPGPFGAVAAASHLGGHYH
The settings on record: protein: recombinant; tags: N-terminal GST; dsDNA, one strand shown. In short, it runs like this: (§1)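 Binding signal is each hexamer's read frequency for a factor divided by its frequency in the tag-only sample. The factors were GST-fused human transcription factors from yeast, captured on glutathione beads, DNA-barcoded and pooled with that sample. Pools were incubated with 200 nmole of a random double-stranded 16-mer DNA library in Tris/NaCl/DTT/glycerol buffer at room temperature for 30 min, then washed, crosslinked with 0.1% formaldehyde, proximity-ligated with BsaI/T4 ligase (1 h, 37 °C), PCR-amplified and sequenced on an Illumina NextSeq500.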

The target of a further assay is ETV5 (Homo sapiens, UniProt P41161 1-510). The settings on record: protein: recombinant; tags: N-terminal GST; dsDNA, one strand shown. In short, it runs like this: as §1
ETV5, sequence (P41161 whole entry): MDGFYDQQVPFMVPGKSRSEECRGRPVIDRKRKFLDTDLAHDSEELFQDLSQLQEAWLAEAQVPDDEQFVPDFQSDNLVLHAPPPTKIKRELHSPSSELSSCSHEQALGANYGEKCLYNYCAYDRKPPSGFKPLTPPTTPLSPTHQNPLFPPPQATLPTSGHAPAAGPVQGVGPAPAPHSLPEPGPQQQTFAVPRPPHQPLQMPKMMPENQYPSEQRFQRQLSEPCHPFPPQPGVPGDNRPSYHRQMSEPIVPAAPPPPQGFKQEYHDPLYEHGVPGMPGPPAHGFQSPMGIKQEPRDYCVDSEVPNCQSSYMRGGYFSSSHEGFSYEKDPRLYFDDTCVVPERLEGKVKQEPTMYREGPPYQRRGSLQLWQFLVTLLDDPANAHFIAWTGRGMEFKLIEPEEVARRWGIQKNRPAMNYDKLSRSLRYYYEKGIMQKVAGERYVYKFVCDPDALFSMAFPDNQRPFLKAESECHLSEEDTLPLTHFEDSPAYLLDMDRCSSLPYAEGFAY
In another assay the target is HSF1 (Homo sapiens, UniProt Q00613 1-529). The following applies: protein: recombinant; tags: N-terminal GST; chain copies: 3; dsDNA, one strand shown. In short, it runs like this: as §1
HSF1, sequence (Q00613 whole entry): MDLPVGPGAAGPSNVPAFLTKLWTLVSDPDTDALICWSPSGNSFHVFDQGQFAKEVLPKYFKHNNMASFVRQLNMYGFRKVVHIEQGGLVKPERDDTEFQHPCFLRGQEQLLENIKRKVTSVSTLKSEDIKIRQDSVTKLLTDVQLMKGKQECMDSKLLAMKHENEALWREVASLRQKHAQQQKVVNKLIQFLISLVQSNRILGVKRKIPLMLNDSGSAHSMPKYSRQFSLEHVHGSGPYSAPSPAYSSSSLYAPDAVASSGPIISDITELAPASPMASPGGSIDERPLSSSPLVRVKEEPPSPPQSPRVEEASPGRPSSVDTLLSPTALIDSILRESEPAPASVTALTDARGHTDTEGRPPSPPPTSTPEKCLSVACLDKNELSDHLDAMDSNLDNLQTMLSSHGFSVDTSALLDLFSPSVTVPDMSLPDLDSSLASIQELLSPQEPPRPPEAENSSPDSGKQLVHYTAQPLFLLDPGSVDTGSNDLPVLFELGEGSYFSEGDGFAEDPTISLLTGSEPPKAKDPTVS
A further assay addresses T2, SPIC (Homo sapiens, UniProt Q8N5J4 1-248).
T2 sequence: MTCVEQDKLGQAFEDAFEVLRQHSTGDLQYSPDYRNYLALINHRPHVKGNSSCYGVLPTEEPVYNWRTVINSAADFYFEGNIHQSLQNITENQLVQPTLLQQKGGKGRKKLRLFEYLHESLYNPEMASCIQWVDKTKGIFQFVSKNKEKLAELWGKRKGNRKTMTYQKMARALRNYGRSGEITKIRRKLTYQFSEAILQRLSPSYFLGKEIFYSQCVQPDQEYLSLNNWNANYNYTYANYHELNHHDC
The settings on record: protein: recombinant; tags: N-terminal GST; dsDNA, one strand shown. In short, it runs like this:
as §1

In the next assay the target is ELF4 (Homo sapiens, UniProt Q99607 1-663). The following applies: protein: recombinant; tags: N-terminal GST; dsDNA, one strand shown. In short, it runs like this: as §1
ELF4, sequence (Q99607 whole entry): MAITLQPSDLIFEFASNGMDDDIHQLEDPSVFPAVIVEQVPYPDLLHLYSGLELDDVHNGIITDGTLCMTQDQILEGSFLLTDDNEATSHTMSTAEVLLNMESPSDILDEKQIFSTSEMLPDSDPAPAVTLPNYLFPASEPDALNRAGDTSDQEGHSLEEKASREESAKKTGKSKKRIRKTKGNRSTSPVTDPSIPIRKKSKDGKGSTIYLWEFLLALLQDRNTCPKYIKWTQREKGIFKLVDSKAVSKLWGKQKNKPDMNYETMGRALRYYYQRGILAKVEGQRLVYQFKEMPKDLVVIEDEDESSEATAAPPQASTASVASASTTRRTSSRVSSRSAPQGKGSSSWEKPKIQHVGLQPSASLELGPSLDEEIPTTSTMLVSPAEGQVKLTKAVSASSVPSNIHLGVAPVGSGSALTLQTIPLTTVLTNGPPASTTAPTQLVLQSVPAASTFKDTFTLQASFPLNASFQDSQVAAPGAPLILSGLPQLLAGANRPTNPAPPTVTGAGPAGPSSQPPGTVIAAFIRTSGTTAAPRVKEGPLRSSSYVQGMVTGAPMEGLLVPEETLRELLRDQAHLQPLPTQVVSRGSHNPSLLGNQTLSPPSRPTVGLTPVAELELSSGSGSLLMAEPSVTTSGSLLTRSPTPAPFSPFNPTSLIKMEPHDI
For another assay, the target named is T3, ELK4 (Homo sapiens, UniProt P28324-2 1-405).
T3 sequence: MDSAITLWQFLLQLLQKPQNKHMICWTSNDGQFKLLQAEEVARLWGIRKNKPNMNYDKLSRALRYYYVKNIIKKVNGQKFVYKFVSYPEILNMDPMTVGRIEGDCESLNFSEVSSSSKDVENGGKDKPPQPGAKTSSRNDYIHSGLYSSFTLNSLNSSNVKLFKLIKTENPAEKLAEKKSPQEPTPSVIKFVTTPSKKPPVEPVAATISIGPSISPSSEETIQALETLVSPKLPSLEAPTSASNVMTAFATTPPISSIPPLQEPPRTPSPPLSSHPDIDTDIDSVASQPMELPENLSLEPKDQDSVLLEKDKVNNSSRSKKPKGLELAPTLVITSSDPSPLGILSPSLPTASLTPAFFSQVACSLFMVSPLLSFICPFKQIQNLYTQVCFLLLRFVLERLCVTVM
The following applies: protein: recombinant; tags: N-terminal GST; dsDNA, one strand shown. The procedure, abridged:
as §1

The next assay has as its target T4, ETV2 (Homo sapiens, UniProt O00321 1-342).
T4 sequence: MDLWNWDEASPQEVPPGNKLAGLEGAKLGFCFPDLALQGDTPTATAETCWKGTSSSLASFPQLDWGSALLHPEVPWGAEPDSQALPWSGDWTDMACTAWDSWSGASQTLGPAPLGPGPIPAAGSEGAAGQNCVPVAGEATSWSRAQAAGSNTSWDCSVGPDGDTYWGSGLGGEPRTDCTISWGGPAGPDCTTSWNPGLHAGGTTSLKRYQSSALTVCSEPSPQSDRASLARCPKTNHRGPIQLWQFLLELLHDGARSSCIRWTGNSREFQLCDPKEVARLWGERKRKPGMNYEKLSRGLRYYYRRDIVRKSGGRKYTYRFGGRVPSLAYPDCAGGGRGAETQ
The settings on record: protein: recombinant; tags: N-terminal GST; dsDNA, one strand shown. The procedure, abridged:
as §1

The next assay deals with T5, ELF3 (Homo sapiens, UniProt P78545 1-371).
T5 sequence: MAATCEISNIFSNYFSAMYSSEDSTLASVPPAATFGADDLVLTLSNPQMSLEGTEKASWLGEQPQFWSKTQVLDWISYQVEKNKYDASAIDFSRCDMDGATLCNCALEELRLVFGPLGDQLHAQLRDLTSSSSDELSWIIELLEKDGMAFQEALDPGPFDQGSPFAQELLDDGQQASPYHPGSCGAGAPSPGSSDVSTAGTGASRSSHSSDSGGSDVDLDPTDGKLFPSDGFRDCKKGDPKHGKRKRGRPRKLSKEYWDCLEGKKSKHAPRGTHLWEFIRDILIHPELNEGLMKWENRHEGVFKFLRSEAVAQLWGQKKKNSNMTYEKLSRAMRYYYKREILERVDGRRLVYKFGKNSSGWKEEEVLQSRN
The following applies: protein: recombinant; tags: N-terminal GST; dsDNA, one strand shown. In short, it runs like this: as §1

The target in the next assay is CRX (Homo sapiens, UniProt O43186 1-299). The settings on record: protein: recombinant; tags: N-terminal GST; dsDNA, one strand shown. In short, it runs like this: as §1
CRX, sequence (O43186 whole entry): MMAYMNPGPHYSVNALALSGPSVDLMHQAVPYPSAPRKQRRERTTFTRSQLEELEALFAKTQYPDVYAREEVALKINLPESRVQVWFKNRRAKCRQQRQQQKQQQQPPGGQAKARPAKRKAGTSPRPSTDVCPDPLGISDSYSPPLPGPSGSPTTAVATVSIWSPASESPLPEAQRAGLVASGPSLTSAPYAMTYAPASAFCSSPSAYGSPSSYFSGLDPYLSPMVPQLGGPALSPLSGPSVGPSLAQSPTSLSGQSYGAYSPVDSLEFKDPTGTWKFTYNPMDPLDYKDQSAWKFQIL
The target of another assay is ETV1 (Homo sapiens, UniProt P50549 1-477). The settings on record: protein: recombinant; tags: N-terminal GST; dsDNA, one strand shown. In short, it runs like this:
as §1

The target in the next assay is T6, ERF (Homo sapiens, UniProt P50548 1-548).
T6 sequence: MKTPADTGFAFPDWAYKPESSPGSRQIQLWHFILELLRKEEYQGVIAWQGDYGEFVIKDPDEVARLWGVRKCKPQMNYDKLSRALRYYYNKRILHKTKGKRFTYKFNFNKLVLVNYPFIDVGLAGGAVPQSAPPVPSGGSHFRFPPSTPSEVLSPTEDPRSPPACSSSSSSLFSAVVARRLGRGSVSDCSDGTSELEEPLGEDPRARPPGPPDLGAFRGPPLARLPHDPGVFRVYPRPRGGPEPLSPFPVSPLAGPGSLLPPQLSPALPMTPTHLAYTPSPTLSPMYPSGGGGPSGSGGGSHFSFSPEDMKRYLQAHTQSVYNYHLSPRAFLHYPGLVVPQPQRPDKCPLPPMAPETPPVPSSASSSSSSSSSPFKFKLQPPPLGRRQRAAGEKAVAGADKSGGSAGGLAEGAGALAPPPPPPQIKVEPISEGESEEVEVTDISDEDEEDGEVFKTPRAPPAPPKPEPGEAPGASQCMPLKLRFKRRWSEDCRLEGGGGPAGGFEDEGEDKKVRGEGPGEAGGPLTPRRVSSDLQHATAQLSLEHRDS
The following applies: protein: recombinant; tags: N-terminal GST; dsDNA, one strand shown. In short, it runs like this: as §1

The next assay addresses T7, ETV3L (Homo sapiens, UniProt Q6ZN32 1-361).
T7 sequence: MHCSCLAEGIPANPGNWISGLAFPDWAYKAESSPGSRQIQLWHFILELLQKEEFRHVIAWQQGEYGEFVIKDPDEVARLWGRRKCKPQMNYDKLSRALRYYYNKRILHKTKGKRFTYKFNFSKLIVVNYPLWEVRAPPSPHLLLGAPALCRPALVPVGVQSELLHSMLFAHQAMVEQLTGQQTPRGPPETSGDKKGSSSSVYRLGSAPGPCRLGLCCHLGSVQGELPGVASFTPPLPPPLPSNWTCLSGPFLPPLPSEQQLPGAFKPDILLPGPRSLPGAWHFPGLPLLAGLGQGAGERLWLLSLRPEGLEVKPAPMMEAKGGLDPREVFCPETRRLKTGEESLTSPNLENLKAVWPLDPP
The following applies: protein: recombinant; tags: N-terminal GST; dsDNA, one strand shown. In short, it runs like this:
as §1

The target in a further assay is T8, ETS2 (Homo sapiens, UniProt P15036 1-469).
T8 sequence: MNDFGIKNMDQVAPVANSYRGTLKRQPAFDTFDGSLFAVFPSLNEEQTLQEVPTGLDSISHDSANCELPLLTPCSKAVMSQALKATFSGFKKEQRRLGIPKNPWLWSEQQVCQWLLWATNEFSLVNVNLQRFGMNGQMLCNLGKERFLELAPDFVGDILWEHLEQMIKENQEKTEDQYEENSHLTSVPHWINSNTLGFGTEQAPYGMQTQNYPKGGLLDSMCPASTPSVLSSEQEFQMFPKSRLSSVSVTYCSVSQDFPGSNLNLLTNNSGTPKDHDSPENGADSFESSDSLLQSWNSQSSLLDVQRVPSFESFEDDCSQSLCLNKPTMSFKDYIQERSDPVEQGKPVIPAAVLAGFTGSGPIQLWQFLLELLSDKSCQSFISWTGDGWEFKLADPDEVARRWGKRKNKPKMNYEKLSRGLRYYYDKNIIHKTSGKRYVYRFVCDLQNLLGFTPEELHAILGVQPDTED
The settings on record: protein: recombinant; tags: N-terminal GST; dsDNA, one strand shown. The procedure, abridged:
as §1

Another assay concerns the target T9, SPDEF (Homo sapiens, UniProt O95238 1-335).
T9 sequence: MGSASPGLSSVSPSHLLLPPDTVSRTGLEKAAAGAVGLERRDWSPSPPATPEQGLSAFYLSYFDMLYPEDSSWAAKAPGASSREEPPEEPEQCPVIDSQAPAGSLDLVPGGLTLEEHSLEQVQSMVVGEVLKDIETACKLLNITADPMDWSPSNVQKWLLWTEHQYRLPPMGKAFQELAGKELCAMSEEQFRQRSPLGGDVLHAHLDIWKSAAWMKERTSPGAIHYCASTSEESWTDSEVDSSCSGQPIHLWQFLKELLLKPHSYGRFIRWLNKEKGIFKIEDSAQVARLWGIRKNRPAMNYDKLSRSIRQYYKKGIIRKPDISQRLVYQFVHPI
The settings on record: protein: recombinant; tags: N-terminal GST; dsDNA, one strand shown. In short, it runs like this:
as §1

Another assay addresses T10, ETV7 (Homo sapiens, UniProt Q9Y603 1-341).
T10 sequence: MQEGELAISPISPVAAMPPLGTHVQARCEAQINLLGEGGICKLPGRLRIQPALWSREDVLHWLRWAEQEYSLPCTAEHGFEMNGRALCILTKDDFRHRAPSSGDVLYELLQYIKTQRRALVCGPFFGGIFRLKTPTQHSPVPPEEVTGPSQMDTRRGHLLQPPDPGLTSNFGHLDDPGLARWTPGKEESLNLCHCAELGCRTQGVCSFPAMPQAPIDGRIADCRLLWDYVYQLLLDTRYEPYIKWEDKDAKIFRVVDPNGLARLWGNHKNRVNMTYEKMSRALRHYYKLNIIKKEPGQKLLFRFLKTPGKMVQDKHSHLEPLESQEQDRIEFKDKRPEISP
The following applies: protein: recombinant; tags: N-terminal GST; dsDNA, one strand shown. The procedure, abridged:
as §1

For a further assay, the target named is T11, ELF5 (Homo sapiens, UniProt Q9UKW6-2 1-255).
T11 sequence: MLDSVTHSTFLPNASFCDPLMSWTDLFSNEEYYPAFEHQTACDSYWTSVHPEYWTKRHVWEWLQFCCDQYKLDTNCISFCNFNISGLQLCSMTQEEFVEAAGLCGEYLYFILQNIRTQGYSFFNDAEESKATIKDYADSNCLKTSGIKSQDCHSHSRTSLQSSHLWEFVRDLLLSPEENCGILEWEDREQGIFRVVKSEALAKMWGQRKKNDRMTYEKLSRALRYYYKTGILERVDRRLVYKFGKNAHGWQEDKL
The following applies: protein: recombinant; tags: N-terminal GST; dsDNA, one strand shown. The procedure, abridged: as §1

The next assay concerns the target T12, ETV3 (Homo sapiens, UniProt P41162-2 1-143).
T12 sequence: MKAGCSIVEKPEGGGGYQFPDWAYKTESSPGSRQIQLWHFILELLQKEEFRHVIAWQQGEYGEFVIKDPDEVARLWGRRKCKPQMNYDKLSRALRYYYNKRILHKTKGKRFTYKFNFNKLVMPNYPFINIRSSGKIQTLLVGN
The settings on record: protein: recombinant; tags: N-terminal GST; dsDNA, one strand shown. In short, it runs like this:
as §1

The target of the next assay is ETV6 (Homo sapiens, UniProt P41212 1-452). The settings on record: protein: recombinant; tags: N-terminal GST; dsDNA, one strand shown. The procedure, abridged:
as §1

ETV1, sequence (P50549 whole entry): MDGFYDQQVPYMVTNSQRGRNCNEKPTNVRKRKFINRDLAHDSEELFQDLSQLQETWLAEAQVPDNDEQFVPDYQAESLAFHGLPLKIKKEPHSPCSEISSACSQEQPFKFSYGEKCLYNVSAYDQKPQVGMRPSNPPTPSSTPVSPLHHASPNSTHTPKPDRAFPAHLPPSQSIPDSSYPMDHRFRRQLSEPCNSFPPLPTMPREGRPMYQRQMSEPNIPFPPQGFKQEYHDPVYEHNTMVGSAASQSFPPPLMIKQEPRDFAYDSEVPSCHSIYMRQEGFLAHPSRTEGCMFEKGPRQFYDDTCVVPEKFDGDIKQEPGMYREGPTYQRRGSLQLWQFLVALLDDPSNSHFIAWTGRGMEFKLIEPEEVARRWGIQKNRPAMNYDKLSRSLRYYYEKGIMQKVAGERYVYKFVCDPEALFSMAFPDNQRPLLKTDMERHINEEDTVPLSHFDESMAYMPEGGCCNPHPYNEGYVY
ETV6, sequence (P41212 whole entry): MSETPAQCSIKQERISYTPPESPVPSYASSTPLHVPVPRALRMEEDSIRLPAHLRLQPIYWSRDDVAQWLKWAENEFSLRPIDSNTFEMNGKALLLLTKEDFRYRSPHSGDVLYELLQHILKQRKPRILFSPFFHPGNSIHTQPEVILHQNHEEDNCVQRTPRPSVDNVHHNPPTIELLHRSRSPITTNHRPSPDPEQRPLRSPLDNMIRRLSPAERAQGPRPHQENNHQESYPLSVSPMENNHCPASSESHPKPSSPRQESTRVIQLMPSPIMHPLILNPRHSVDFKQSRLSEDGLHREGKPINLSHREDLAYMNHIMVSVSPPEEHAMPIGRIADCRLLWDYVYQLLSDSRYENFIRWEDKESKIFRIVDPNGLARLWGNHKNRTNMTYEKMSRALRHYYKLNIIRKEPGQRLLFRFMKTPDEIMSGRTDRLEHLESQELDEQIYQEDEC

For the sequence ATTTAA, the binding signal with FEV is 1.14 fold enrichment (6-mer frequency, TF over GST control); with ETV5 it was 1.24 fold enrichment (6-mer frequency, TF over GST control); in the assay with HSF1, 1.62 fold enrichment (6-mer frequency, TF over GST control); with SPIC, 1.22 fold enrichment (6-mer frequency, TF over GST control); with ELF4, 1.13 fold enrichment (6-mer frequency, TF over GST control); with ELK4, 1.18 fold enrichment (6-mer frequency, TF over GST control). For the same sequence, the binding signal was 1.17 fold enrichment (6-mer frequency, TF over GST control) with ETV2; 1.11 fold enrichment (6-mer frequency, TF over GST control) with ELF3; 2.38 fold enrichment (6-mer frequency, TF over GST control) in the assay with CRX; 1.14 fold enrichment (6-mer frequency, TF over GST control) with ETV1; 1.21 fold enrichment (6-mer frequency, TF over GST control) in the assay with ERF; 1.19 fold enrichment (6-mer frequency, TF over GST control) with ETV3L. In addition, the binding signal with ETS2 is 1.28 fold enrichment (6-mer frequency, TF over GST control); with SPDEF, 1.24 fold enrichment (6-mer frequency, TF over GST control); in the assay with ETV7 it was 1.27 fold enrichment (6-mer frequency, TF over GST control); with ELF5, 1.1 fold enrichment (6-mer frequency, TF over GST control); in the assay with ETV3, 1.13 fold enrichment (6-mer frequency, TF over GST control); with ETV6 it was 1.21 fold enrichment (6-mer frequency, TF over GST control).
